Laboratory results as given in PubChem BioAssay (NCI).
About 83,000 compounds went through this panel and 20% of them were active in at least one assay; those are over-represented in the sample as a whole.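 Cell lines were cultured in 96-well plates, exposed to a single compound concentration, and assessed for percent growth 48 hours later.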 Values without a mark were called inactive. Activity calls are given as the source filed them.

system: MOLT-4 leukemia; assay: NCI-60 one-dose screen, 48 h (100 = growth as untreated, 0 = no growth, -100 = all killed); settings: 10 µM unless noted
Procedure: Growth inhibition of the MOLT-4 human tumor cell line is measured as a screen for anti-cancer activity. Cells are grown in 96 well plates and exposed to the test compound for 48 hours. Compounds are tested at a single concentration, which is 10^-5 M for most compounds. The reported endpoint is percent growth (GI% or GIPRCNT), where numbers from 0 - 100% represent growth inhibition, and numbers from -100% - 0 represent cell death. For example, a value of 40 represents 60% growth inhibition. A value of 0 means no net growth occurred over the course of the experiment. A value of -40 indicates 40% of cells at the beginning of the experiment died by the end of the experiment. A value of -100 means all cells are dead at the end of the experiment.
NCI-60 Human Tumor Cell Lines Screen was performed using the standard one-dose NCI protocol, which is described in more detail at https://dtp.cancer.gov/discovery_development/nci-60/default.htm.
Compounds with GIPRCNT values below 10 were considered active. Activity score was based on GIPRCNT using the following formula: […]
Score is 0 for GIPRCNT values of 100 or above, 50 for GIPRCNT values of 0, and 100 for GIPRCNT values of -100.

Question: COc1cc(-c2cc3cnccc3c3nc(N)c4ccncc4c23)cc(OC)c1OC was tested. Which growth did it give?
Answer: Its growth is 32.9%.

Question: With CCCCS(=O)(=O)c1cc(Nc2ccc(O)c3c2C(=O)c2ccccc2C3=O)ccc1C as the compound, how does the growth read?
Answer: The growth was 61.2%.

Question: CCCCCCC(C(=O)OCC)(C(=O)OCC)C1CCCCCC1 was tested. Which growth did it give?
Answer: The growth was 104%.

Question: For N#Cc1ccc(OCc2nc(N)nc(N)c2-c2ccc(Cl)c(Cl)c2)cc1, which growth is on record?
Answer: The growth was 22.9%.

Question: Cn1c2c(cc(S(=O)(=O)c3ccccc3)c1=O)CCc1c-2cnn1-c1ccc(Cl)cc1 was tested. Which growth did it give?
Answer: Its growth is 57.5%.

Question: Which growth does the source give for CCOC(=O)c1c(C)oc2ncnc(Nc3ccc(NC(=O)Nc4ccc(CC)cc4)cc3)c12 here?
Answer: Its growth is 98.7%.

Question: Which growth does the source give for COc1ccc(C2=NN(C(=O)c3cc(-c4ccc(C)cc4)nc4ccccc34)C(c3cc(-c4ccccc4)nn3-c3ccccc3)C2)cc1 (stereo not given) here?
Answer: Its growth is 84.7%.

Question: For O=C1C(=O)c2ccccc2C(O)=C1CCCc1ccc(Oc2ccccc2)cc1, which growth is on record?
Answer: Its growth is 50.3%.

Question: CCOC(=O)NNc1[nH]c(-c2ccc(OC)cc2)cc1C#N was tested. Which growth did it give?
Answer: The growth was 8.55% (active).

Question: With CC1(C)N=C(N)N=C(N)N1c1cccc(CCCCOc2ccccc2)c1 as the compound, how does the growth read?
Answer: The growth was 14.1%.

Question: CC(=O)c1nn(-c2ccc(C)cc2)cc1C(=O)c1cc2c(ccc3ccccc32)oc1=O was tested. Which growth did it give?
Answer: Its growth is 102%.

Question: How did the growth turn out when COc1cc(-c2nc(/C=C3/C(=O)Nc4ccccc43)c3ccccn23)cc(OC)c1OC was run?
Answer: Its growth is 62.8%.

Question: For CCC(CCCN1C(=O)c2ccccc2C1=O)Nc1cc(OC)cc2cccnc12 (stereo not given), which growth is on record?
Answer: Its growth is 73.8%.

Question: Which growth does the source give for COc1cccc(CNC(=O)c2cccc(C3CC(=O)c4c(cc(OC)c(OC)c4OC)O3)c2)c1 (stereo not given) here?
Answer: Its growth is 67%.

Question: O=C(/C=C/c1ccc(Br)cc1)c1ccccc1 was tested. Which growth did it give?
Answer: The growth was 92.3%.

Question: For COc1cc(-c2nn(-c3ccc(NC(=O)Nc4cc(C(F)(F)F)cc(C(F)(F)F)c4)cc3)cc2-c2ccncc2)ccc1Cl, which growth is on record?
Answer: Its growth is 7.23% (active).

Question: CCOC(=O)C1CCCN1C(=O)C1(NC(C)=O)CCCC1 (stereo not given) was tested. Which growth did it give?
Answer: The growth was 116%.

Question: How did the growth turn out when O=C1CCNC1 was run?
Answer: The growth was 98.8%.

Question: COc1ccc(C(=O)NCCNc2nccc(-c3c(-c4ccc(F)cc4)nc4sccn34)n2)cc1 was tested. Which growth did it give?
Answer: Its growth is 59.8%.

Question: COC(=O)C1CC(=O)N(C(=O)Nc2ccc(Cl)cc2Cl)C1 (stereo not given) was tested. Which growth did it give?
Answer: Its growth is 95%.

Question: O=C(OCC1CC2(Cl)C(Cl)=C(Cl)C1(Cl)C2(Cl)Cl)C1C(C(=O)OCC2CC3(Cl)C(Cl)=C(Cl)C2(Cl)C3(Cl)Cl)C2(Cl)C(Cl)=C(Cl)C1(Cl)C2(Cl)Cl (stereo not given) was tested. Which growth did it give?
Answer: Its growth is 85%.

Question: How did the growth turn out when COc1cc([C@@H]2c3cc4c(cc3[C@H](O)[C@H]3COC[C@@H]23)OCO4)cc(OC)c1OC was run?
Answer: The growth was 76.6%.

Question: How did the growth turn out when CC(=O)c1cc(Nc2cc(C)nc(N)n2)cc(C(C)=O)c1 was run?
Answer: Its growth is 91.2%.

Question: Which growth does the source give for O=C1Nc2c(c(=O)n(-c3ccccc3)c3ccccc23)C(c2ccc(Cl)cc2)N1 (stereo not given) here?
Answer: Its growth is 81.9%.

Question: For CCOC(=O)C1=C(C(F)(F)F)NC(=O)NC1CN1C(=O)c2ccccc2C1=O (stereo not given), which growth is on record?
Answer: Its growth is 70.5%.

Question: CC(=O)Nc1ccc(C(=O)/C=C/c2ccc(N(C)C)cc2)cc1 was tested. Which growth did it give?
Answer: Its growth is 99.2%.

Question: How did the growth turn out when CCCCCCCCC(=O)Nc1ccc(O)cc1 was run?
Answer: The growth was 57.9%.

Question: CC(=O)c1ccc2c(c1)c1ccccc1n2C was tested. Which growth did it give?
Answer: The growth was 82%.

Question: Which growth does the source give for COC(=O)C(C(=O)OC)C(Br)C(Br)C(Br)c1ccccc1 (stereo not given) here?
Answer: The growth was 63.8%.

Question: Which growth does the source give for CCCNC(=O)Oc1ccc(/C(=C(/C)Cc2ccc(OC)cc2)c2ccc(OCCN3CCCCC3)cc2)cc1 here?
Answer: Its growth is 70.9%.

Question: With COc1cc2c(/C=C3\C(=O)Nc4ccc(Br)cc43)c(Cl)n(C)c2cc1C as the compound, how does the growth read?
Answer: Its growth is 4.36% (active).

Question: For OCCN1CCN(CC/C=C2/c3ccccc3Sc3ccc(C(F)(F)F)cc32)CC1, which growth is on record?
Answer: The growth was 41.3%.

Question: With CNc1ccc(Nc2ccc(S(=O)(=O)O)cc2)c2c1C(=O)c1ccccc1C2=O as the compound, how does the growth read?
Answer: Its growth is 106%.

Question: Which growth does the source give for BrCCCOc1ccc(Oc2ccc(OCCCBr)cc2)cc1 here?
Answer: The growth was 96.4%.

Question: For CCCCCCCCCc1cc[n+](CC(=O)c2ccc([N+](=O)[O-])cc2)cc1, which growth is on record?
Answer: Its growth is 1.62% (active).

Question: For Oc1ccc(Br)cc1/C=N/NC(=S)NC12CC3CC(CC(C3)C1)C2, which growth is on record?
Answer: The growth was 1.75% (active).

Question: With Cc1cc2c(-c3nc4ccccc4n3C)c(O)c(O)cc2c(O)c1-c1c(C)cc2c(-c3nc4ccccc4n3C)c(O)c(O)cc2c1O as the compound, how does the growth read?
Answer: The growth was 26.7%.

Question: Oc1ccc(N=Nc2ccc(N=Nc3ccccc3)cc2)cc1 was tested. Which growth did it give?
Answer: The growth was 4.57% (active).

Question: With COc1cc(OC)c2c(=O)cc(-c3ccccc3)oc2c1 as the compound, how does the growth read?
Answer: Its growth is 80.4%.

Question: How did the growth turn out when COc1ccc(/C(=C(\c2ccccc2)[N+](=O)[O-])c2ccc(OCCN3CCCC3)cc2)cc1 was run?
Answer: Its growth is 71.9%.
